These results are taken from PubChem BioAssay (NCI).

This is part of a sample that, as a whole, favours compounds with a hit. Of some 83,000 tested, about 20% had one in any assay.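 Cell lines were cultured in 96-well plates, exposed to a single compound concentration, and assessed for percent growth 48 hours later.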 A number with no mark means an inactive call. How the source made its calls: active means growth percent below 10; inactive means the rest.

The experiment concerns SNB-19 CNS. As to the kind of experiment: NCI-60 one-dose screen, 48 h (100 = growth as untreated, 0 = no growth, -100 = all killed). The note with it: 10 µM unless noted.
As to `CCN(CC)CCCCCCNc1cc(OC)cc2cccnc12`, the growth was 95.6%.

On to `COc1ccccc1Nc1cc(O)c2c(=O)cc(-c3ccccc3)oc2c1`, for which the growth was 43.9%.

On to `COc1ccc(C(O)c2cc3c(N)c(C(=O)Nc4ccc(Cl)cc4)sc3nc2C)cc1` (stereo not given), for which the growth is 37.2%.

Turning to `COc1cc(NCC(O)CN(CC(C)C)CC(C)C)c2nc(C)ccc2c1` (stereo not given), the growth is 96%.

As to `CCCCCCCCCCN=C(N)N=C(N)N`, the growth is 38.7%.

As to `COc1ccc(C(O)c2cc3c(N)c(C(=O)Nc4cccc(Br)c4C)sc3nc2C)cc1` (stereo not given), the growth was 44%.

As to `CCCCCCCCCCCCCCCCCCOc1ccccc1N`, the growth is 87.1%.

For the molecule `CC(=O)O[C@H]1CC[C@@]2(C)[C@@H](CC[C@@H]3[C@@H]2CC[C@@]2(C)[C@H]3CC[C@]2(O)C(C)=O)C1`, the growth is 102%.

Turning to `CCC1(CC)NC(=O)c2c(c3ccc(Cl)c(Cl)c3n2C)C1C#N` (stereo not given), the growth was 85%.

In the case of `COc1ccc(C2CC(c3cccc(Nc4ccncc4)c3)=NN2c2cc(Cl)cc(Cl)c2)cc1` (stereo not given), the growth is 91%.

With `CC(=O)Nc1ccc(S(=O)(=O)NC2CCCCC2)cc1`, the growth was 96.2%.

`Clc1ccc(N2N=C(c3cccc(Nc4ccncc4)c3)CC2c2ccccc2)cc1` (stereo not given): the growth was 95.6%.

For `CN1C2CCC1CN(c1cnc(C(=O)Nc3cc(F)cc4cccnc34)cn1)C2`, the growth is 92.7%.

With `C=Cc1cc[n+](CCCCCCCCCCCC)cc1`, the growth was 103%.

Turning to `CCCCCCCCCCCCCCCC(=O)OC[C@@]1(O)C[C@@]23CC[C@@H]4C(C)(C)[C@H](O)CC[C@@]4(C)[C@@H]2CC[C@H]1C3`, the growth is 96.7%.
